Several values for one entry are separate records, joined by “and”; a condition that tells them apart may be missing. Equal entries are not always repeated. Some structures have more than one record in an assay (separate samples or runs), and their calls can disagree. Activity calls are given as the source filed them.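 How the source made its calls, unless noted: active means inhibition at or above 50% relative to wild type and mutant plate controls; inactive means inhibition below 50%.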
What was measured:
[1] = reduction of polyQ htt aggregates in cells – imaging, exon1htt(103Q)mCFP cells, high-content imaging, primary screen (AID 483;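 active means visual image review flags a hit and inhibition of aggregation exceeds 20%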;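 further: compound exposure lasted 3 days before fixation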;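 on nuclei count: percent of the per-plate median nuclei count of sample wells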); conditions: exon1htt(103Q)mCFP cell line, aggregate imaging, at 2 µM; inhibition of aggregation: stronger effect = higher value; nuclei count: measured here: cell count, toxicity
[2] = endothelial E-selectin expression blockers – imaging, HUVEC, immunofluorescence, MLSMR starter and 10KST1 sets, primary screen (AID 487;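 active means visually confirmed hit in the image check and inhibition above 20%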;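 on inhibition: signal is fraction of cell area covered by stained E-selectin grains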;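 on nuclei count: 100% = median nuclei count of all wells on the same plate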); conditions: HUVEC TNFalpha-induced E-selectin immunofluorescence imaging, at 2 µM; inhibition: stronger effect = higher value; nuclei count: measured here: cell number, toxicity
[3] = Primary imaging screen for DUSP6 inhibitors that restore phospho-Erk in transfected HeLa cells, chemical complementation (AID 609;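 active means compounds giving at least 50% inhibition in the cell-based MKP-3 phosphatase rescue imaging test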;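 on inhibition: phospho-Erk level distribution per well compared with pooled transfected vehicle control wells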); conditions: HeLa MKP-3 transfected, phospho-Erk imaging KS statistic, at 10 µM, cells stimulated with TPA for 15 min
[4] = biological target: Dual specificity protein phosphatase 6 (Homo sapiens) (UniProt Q16828); assay: as above; conditions: HeLa MKP-3 transfected, phospho-Erk imaging KS statistic; at 10 µM; stronger effect = higher value; cells stimulated with TPA for 15 min
Sequence of Dual specificity protein phosphatase 6 (Homo sapiens) (Q16828 whole entry, looked up): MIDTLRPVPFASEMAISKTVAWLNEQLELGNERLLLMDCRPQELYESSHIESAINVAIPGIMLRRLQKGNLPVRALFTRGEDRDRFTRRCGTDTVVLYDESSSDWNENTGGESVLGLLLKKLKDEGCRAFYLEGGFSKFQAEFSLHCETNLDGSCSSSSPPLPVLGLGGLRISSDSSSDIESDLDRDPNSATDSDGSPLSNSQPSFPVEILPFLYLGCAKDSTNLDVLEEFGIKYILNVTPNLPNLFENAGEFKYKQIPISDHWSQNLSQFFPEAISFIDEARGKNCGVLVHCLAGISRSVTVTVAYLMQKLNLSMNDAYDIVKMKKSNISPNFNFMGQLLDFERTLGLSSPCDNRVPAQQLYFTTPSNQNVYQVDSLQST

[5] = biological target: Voltage-gated potassium channel subunit beta-2 (Rattus norvegicus) (UniProt P62483); assay: inhibitors of rat Kvbeta2 reductase activity – biochemical, NADPH fluorescence, primary screen (AID 622;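 active means fluorescence slope higher than the sample average by over 3 SD, cut at about -0.22 in these data, passing the limit was not always enough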;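 further: slope of raw intensity against log time taken from 70 to 1610 s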); conditions: recombinant KvBeta, 4-cyanobenzaldehyde reduction, at 10 µM, stronger effect = higher value
Sequence of Voltage-gated potassium channel subunit beta-2 (Rattus norvegicus) (P62483 whole entry, looked up): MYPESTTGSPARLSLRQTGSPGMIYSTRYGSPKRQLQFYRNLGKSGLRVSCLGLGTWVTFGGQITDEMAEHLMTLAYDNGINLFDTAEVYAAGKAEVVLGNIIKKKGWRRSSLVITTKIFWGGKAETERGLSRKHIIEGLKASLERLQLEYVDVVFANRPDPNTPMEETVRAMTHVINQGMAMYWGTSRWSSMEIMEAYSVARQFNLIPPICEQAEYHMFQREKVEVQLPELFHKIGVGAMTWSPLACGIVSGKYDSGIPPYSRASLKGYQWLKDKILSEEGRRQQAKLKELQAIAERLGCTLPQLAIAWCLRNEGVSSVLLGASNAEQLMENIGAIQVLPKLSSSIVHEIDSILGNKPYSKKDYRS

[6] = biological target: Voltage-gated potassium channel subunit beta-2 (Rattus norvegicus) (UniProt P62483); assay: enhancers of rat Kvbeta2 NADPH turnover – biochemical, NADPH fluorescence, primary screen (AID 623;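 active means NADPH fluorescence slope more negative than the mean of all samples by about 3 SD, 99.7% confidence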;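 further: fluorescence intensity change per second fitted from 20 to 320 s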); conditions: Recombinant KvBeta, NADPH fluorescence decrease slope, 10 min; at 10 µM; stronger effect = lower value
[7] = biological target: Alpha-2C adrenergic receptor (Homo sapiens) (UniProt P18825); assay: compounds altering alpha2C-coupled GIRK flux – cell-based, HEK293 alpha2C/GIRK1/2, thallium flux, primary screen (AID 624;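 active means fluorescence slope after compound addition differing from the mean of all screened samples at 99.7% confidence, in either direction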;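 further: slope of fluorescence ratio to pre-addition baseline per second over 15 to 24 s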); conditions: thallium flux BTC fluorescence, at 10 µM, actives lie on both sides
Sequence of Alpha-2C adrenergic receptor (Homo sapiens) (P18825 whole entry, looked up): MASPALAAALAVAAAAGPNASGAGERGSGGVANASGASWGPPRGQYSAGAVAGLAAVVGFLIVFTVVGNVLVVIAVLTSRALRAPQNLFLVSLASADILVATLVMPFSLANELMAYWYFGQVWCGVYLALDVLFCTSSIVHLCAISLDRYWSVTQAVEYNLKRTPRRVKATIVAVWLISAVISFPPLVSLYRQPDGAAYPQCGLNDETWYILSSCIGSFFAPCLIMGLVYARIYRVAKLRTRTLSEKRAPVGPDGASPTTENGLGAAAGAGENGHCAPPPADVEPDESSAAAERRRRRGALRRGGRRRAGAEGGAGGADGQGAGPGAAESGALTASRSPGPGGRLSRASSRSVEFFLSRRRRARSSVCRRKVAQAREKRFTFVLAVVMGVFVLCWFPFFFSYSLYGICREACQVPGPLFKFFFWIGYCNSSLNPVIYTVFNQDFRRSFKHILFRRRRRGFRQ

[8] = inhibitors of larval lipid processing in zebrafish, primary screen, whole organism, PED6 fluorescence, gall bladder and intestine (AID 686;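 active means a full or partial loss of lipid-probe fluorescence in the fish gall bladder, intestine or both, judged by eye; inactive means no fluorescence loss, or compound toxic to the fish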;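 further: larvae 5 to 7 days old with five fish per well; signal comes from phospholipase A2 cleavage of quenched PED6 carried via bile; overnight exposure to compound and PED6 before scoring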); conditions: Zebrafish larvae PED6 lipid processing, fluorescence scoring; screened at 20 µM (by protocol)
[9] = loss of swimming-algae plug formation – whole organism, Chlamydomonas reinhardtii, WT vs cilia-less mutant, absorbance, 96-well, primary screen (AID 463189); conditions: Chlamydomonas reinhardtii gravitaxis, OD600 absorbance, 2 days; at 10 µM; stronger effect = higher value;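 further: 0% = wild type cc124 cells in DMSO and 100% = ciliumless bld1 mutant cells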
[10] = blockers of RIG-like receptor reporter activation – cell-based, Sendai virus stimulus, luciferase, 10K MLSCN set, TLR/RLR signaling modifier project, primary screen (AID 602276;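 active means inhibition at or above 50% at 10 µM; inactive means inhibition below 50%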;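 further: firefly luciferase from ISG56 promoter only with Renilla not read in this screen; 0% = Sendai virus plus DMSO and 100% = medium plus DMSO without virus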); conditions: HEK293 RL24 IRF3 luciferase reporter, at 10 µM, stronger effect = higher value
[11] = TLR3 IRF3 reporter activation blockers – cell-based, poly I:C stimulus, luciferase, 10K MLSCN set, primary screen (AID 602277;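 active means inhibition of the reporter signal at or above 50%; inactive means inhibition below 50%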); conditions: HEK293-TLR3 RL24 IRF3 luciferase reporter, at 10 µM, stronger effect = higher value
[12] = measured here: cell density z-score
[13] = measured here: nuclear c-Myc green intensity z-score
[14] = measured here: nuclear pErk red intensity z-score, stronger effect = higher value

SMILES | inhibition of aggregation [1] | nuclei count [1] [%] | inhibition [2] | nuclei count [2] [%] | z-score [3, 12] | z-score [3, 13] | z-score [3, 14] | inhibition [4] | fluorescence slope [5] | NADPH fluorescence slope [6] | slope [7] | outcome [8] | inhibition [9] | inhibition [10] | inhibition [11]
CNC(=O)Oc1ccc2c(c1)[C@]1(C)CCN(C)[C@@H]1N2C | 21.6% (inactive) | 88.6 | -22.9% (inactive) | 104 | -2.43 | -0.577 | -0.583 | -6.41% (inactive) | -0.435 (inactive) | 1.7e-05 (inactive) | 0.00657 (inactive) | inactive | -0.375% (inactive) and -9.03% (inactive) | 15.2% (inactive) | 36.1% (inactive)
CN1Cc2c(N)cccc2C(c2ccccc2)C1 (stereo not given) | 5.1% (inactive) | 95.3 | -73% (inactive) | 131 | -0.942 | 0.0925 | 1.7 | 3.45% (inactive) | -0.505 (inactive) | -5.7e-05 (inactive) | 0.00524 (inactive) | inactive | 70.5% (active) and 60.3% (active) | 9.51% (inactive) | 22.5% (inactive)
CNCCC(Oc1ccc(C(F)(F)F)cc1)c1ccccc1 (stereo not given) | 10.2% (inactive) | 100 | -36.9% (inactive) | 127 | -0.242 | 0.755 | 0.581 | 12.4% (inactive) | -0.447 (inactive) | -4.5e-05 (inactive) | 0.00359 (inactive) | inactive | 1.27% (inactive) and 34.8% (inactive) | 21% (inactive) | 34.3% (inactive)
CCCc1cc(=O)[nH]c(=S)[nH]1 | 6.2% (inactive) | 105 | -113% (inactive) | 126 | 0.461 | -0.47 | -0.798 | 15.3% (inactive) | -0.468 (inactive) | -6.3e-05 (inactive) | 0.00437 (inactive) | inactive | -10.4% (inactive) | 10.3% (inactive) | 30.1% (inactive)
c1ccc2c(c1)CCCC2C1=NCCN1 (stereo not given) | -2.2% (inactive) | 106 | -52.5% (inactive) | 112 | -1.5 | 0.768 | 0.367 | 5.79% (inactive) | -0.464 (inactive) | -5e-05 (inactive) | 0.00529 (inactive) | inactive | 8.79% (inactive) and 22.7% (inactive) | 12.1% (inactive) | 48.1% (inactive)
CCn1cc(C(=O)O)c(=O)c2cnc(N3CCNCC3)nc21 | 1.6% (inactive) | 108 | -26.1% (inactive) | 127 | 0.597 | 0.614 | 0.576 | 14.6% (inactive) | -0.512 (inactive) | -1.1e-05 (inactive) | 0.00483 (inactive) | inactive | -9.24% (inactive) | 4.06% (inactive) | 33.1% (inactive)
C=C(CC)C(=O)c1ccc(OCC(=O)O)c(Cl)c1Cl | 19.4% (inactive) | 108 | -32.5% (inactive) | 120 | -0.0756 | -0.0149 | 0.974 | 5.42% (inactive) | -0.476 (inactive) | -8e-05 (inactive) | 0.00538 (inactive) | inactive | -3.46% (inactive) | 17.1% (inactive) | 39.1% (inactive)
CCCC1O[C@@H]2C[C@H]3[C@@H]4CCC5=CC(=O)C=C[C@]5(C)[C@H]4[C@@H](O)C[C@]3(C)[C@]2(C(=O)CO)O1 (stereo not given in full) | -17.2% (inactive) | 58 | -133% (inactive) | 138 | 0.229 | -0.532 | -0.405 | 13.3% (inactive) | -0.423 (inactive) | 1.2e-05 (inactive) | 0.00479 (inactive) | inactive | 6.85% (inactive) and -4.63% (inactive) | 0.287% (inactive) | 58.3% (active)
COc1cc2nc(N3CCN(C(=O)C4COc5ccccc5O4)CC3)nc(N)c2cc1OC (stereo not given) | -4.2% (inactive) | 100 | -103% (inactive) | 123 | 0.0825 | -0.753 | -0.892 | -0.493% (inactive) | -0.435 (inactive) | -3.3e-05 (inactive) | 0.00431 (inactive) | inactive | -6.99% (inactive) and 1.78% (inactive) | 5.11% (inactive) | 24.7% (inactive)
CC(=O)[C@@]1(O)CC[C@H]2[C@@H]3C[C@H](C)C4=CC(=O)C=C[C@]4(C)[C@@]3(F)[C@@H](O)C[C@@]21C | 10.8% (inactive) | 60.1 | -32.9% (inactive) | 121 | 0.696 | 0.132 | 1.25 | 7.39% (inactive) | -0.416 (inactive) | -5e-05 (inactive) | 0.0055 (inactive) | inactive | -2.25% (inactive) | 13.2% (inactive) | 38.7% (inactive)
COc1cccc2c1C(=O)c1c(O)c3c(c(O)c1C2=O)C[C@@](O)(C(C)=O)C[C@@H]3O[C@H]1C[C@H](N)[C@H](O)[C@H](C)O1 | 49.1% (inactive) | 0.6 | 92.8% (active) | 84 | 0.473 | 10.2 | 4.38 | 102% (active) | -0.452 (inactive) | -3.6e-05 (inactive) | 0.00285 (inactive) | inactive | 33% (inactive) | -34.8% (inactive) | 102% (active)
CC(=O)Oc1ccc(C(c2ccc(OC(C)=O)cc2)c2ccccn2)cc1 | -12.4% (inactive) | 99.8 | -68.3% (inactive) | 100 | -0.73 | 0.784 | 0.224 | 5.79% (inactive) | -0.45 (inactive) | -2.1e-05 (inactive) | 0.00425 (inactive) | inactive | 19.6% (inactive) | 12.5% (inactive) | 40.9% (inactive)
C[C@H]1C[C@H]2[C@@H]3CCC4=CC(=O)C=C[C@]4(C)[C@@]3(Cl)[C@@H](O)C[C@]2(C)[C@@]1(O)C(=O)CO | -11.8% (inactive) | 69.5 | -5.2% (inactive) | 113 | 0.584 | -0.957 | -0.321 | -4.44% (inactive) | -0.496 (inactive) | -7.9e-05 (inactive) | 0.00488 (inactive) | inactive | -5.54% (inactive) | 8.02% (inactive) | 22.6% (inactive)
O=C1NC(=O)C(c2ccccc2)(c2ccccc2)N1 | -21.7% (inactive) | 101 | 23.3% (inactive) | 102 | 0.136 | -0.248 | -1.03 | 3.59% (inactive) | -0.471 (inactive) | 3.3e-05 (inactive) | 0.00448 (inactive) | inactive | 2.61% (inactive) and -21.3% (inactive) | -7.98% (inactive) | -7.53% (inactive)
CC1(C)O[C@@H]2C[C@H]3[C@@H]4CCC5=CC(=O)C=C[C@]5(C)[C@@]4(F)[C@@H](O)C[C@]3(C)[C@]2(C(=O)CO)O1 | -6.5% (inactive) | 62.6 | -115% (inactive) | 116 | 0.696 | -0.511 | -0.313 | -2.46% (inactive) | -0.515 (inactive) | -2.4e-05 (inactive) | 0.00512 (inactive) | inactive | -13.3% (inactive) | -3.36% (inactive) | 10.8% (inactive)
CCN1CCN(C(=O)N[C@@H](C(=O)N[C@@H]2C(=O)N3[C@@H]2SC(C)(C)[C@@H]3C(=O)O)c2ccccc2)C(=O)C1=O | 2.8% (inactive) | 97.2 | -1.2% (inactive) | 101 | -0.734 | -0.264 | -1.18 | 5.42% (inactive) | -0.465 (inactive) | -4.7e-05 (inactive) | 0.0054 (inactive) | inactive | -8.35% (inactive) | 6.7% (inactive) | 14.4% (inactive)
OCCOCCN1CCN(C(c2ccccc2)c2ccc(Cl)cc2)CC1 (stereo not given) | 2.8% (inactive) | 101 | -65.7% (inactive) | 139 | -1.36 | 1.18 | 1.19 | -0.828% (inactive) | -0.46 (inactive) | 2.2e-05 (inactive) | 0.00446 (inactive) | inactive | -13.4% (inactive) | 14.5% (inactive) | 34.4% (inactive)
Cc1cn([C@H]2C=C[C@@H](CO)O2)c(=O)[nH]c1=O | -10.6% (inactive) | 106 | -114% (inactive) | 123 | -0.857 | 1.21 | -0.244 | 7.39% (inactive) | -0.461 (inactive) | 2.9e-05 (inactive) | 0.00508 (inactive) | inactive | -4.19% (inactive) and -13.6% (inactive) | 16.3% (inactive) | 37.9% (inactive)
CC1(C)O[C@@H]2C[C@H]3[C@@H]4C[C@H](F)C5=CC(=O)C=C[C@]5(C)[C@@]4(F)[C@@H](O)C[C@]3(C)[C@]2(C(=O)CO)O1 | -15.7% (inactive) | 58 | -6.4% (inactive) | 102 | 1.28 | -0.179 | -0.732 | 27.1% (inactive) | -0.489 (inactive) | 1.8e-05 (inactive) | 0.00523 (inactive) | inactive | -10.3% (inactive) | 5.68% (inactive) | 56.9% (active)
CC(COc1ccccc1)N(CCCl)Cc1ccccc1 (stereo not given) | 3.6% (inactive) | 91.3 | -41.5% (inactive) | 106 | 0.673 | 0.156 | -1.5 | 3.59% (inactive) | -0.458 (inactive) | -8e-05 (inactive) | 0.00427 (inactive) | inactive | -4.83% (inactive) and 76.9% (active) | 4.33% (inactive) | 22.7% (inactive)
Clc1ccc(Cn2c(CN3CCCC3)nc3ccccc32)cc1 | 13.4% (inactive) | 112 | -57.5% (inactive) | 133 | 0.217 | 0.404 | 0.417 | 1.48% (inactive) | -0.551 (inactive) | -3.2e-05 (inactive) | 0.00478 (inactive) | inactive; toxic | 2.55% (inactive) and 22.9% (inactive) | 16.5% (inactive) | 28.2% (inactive)
